Assay outcomes from PubChem.
Chronic BCR inh: qHTS Assay to Find Inhibitors of Chronic Active B-Cell Receptor Signaling; 0.05% of 340,000 active; Potency, µM (top dose mostly 46.1 µM), for the others: at the highest dose activity change, negative = inhibition, hits mostly inhibitors; ABC-DLBCL IkBa-CBG/CBR reporter, luminescence ratio, 4 h; active = well fitted inhibition curve with a large enough effect in the signal ratio, with a control signal flat, not every such curve was filed as active; inconclusive = small, poorly fitted or top-dose-only effect, or effect the other way, or a change in a side signal; the % refers to the signal ratio;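 also: potency is read from the fitted curve at half-maximal effect; plate controls were basal doxycycline-induced cells for no effect and cells given 10 µM MG132 for full effect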
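Doxycycline induced both beetle luciferases in TMD8 lymphoma cells; IKK-driven degradation limits the IkappaBalpha-fused green signal, while red luminescence normalises for cell number and nonspecific effects. Compounds tested up to 46 uM, 4 hrs.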
SW480 rerep: A quantitative high throughput screen for small molecules that induce DNA re-replication in SW480 colon adenocarcinoma cells; SW480 DNA re-replication, Hoechst DNA content imaging, 48 h; Potency, µM (doses to about 46.1 µM), inactives show top-dose re-replication activation, most hits filed as activators; 1.8% of 340,000 active; AID 624297, 2012; also: potency is read from the fitted curve at half-maximal effect; % of control where 0% means no effect; nearly all actives have a fitted effect of over 55% in size
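250 cells/well; 23 nL cpd via pin tool; 48 hr, 37 C, 5% CO2; Hoechst 40 min; imager read of total nuclear intensity, ex 405/em 500-530 nm.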
TDP1 cell CPT: qHTS for Inhibitors of human tyrosyl-DNA phosphodiesterase 1 (TDP1): qHTS in cells in presence of CPT; chicken DT40 Tdp1-/-;hTDP1 cells + 20 nM CPT, ATP luminescence, 48 h; Potency, µM (doses to about 46.2 µM), for the others: top-dose activity change, negative = growth inhibition, hits mostly inhibitors; 12% of 420,000 active; AID 686979, 2013; also: potency is read from the fitted curve at half-maximal effect; % is scaled to controls: 0 for no effect and ±100 for the full control effect; nearly all actives have a fitted effect of over 55% in size
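Chicken DT40 Tdp1-/- cells complemented with human TDP1, 400 cells/well, exposed to compounds plus 20 nM camptothecin for at least 48 h at 37 C; viability read as ATP content by CellTiter-Glo luminescence.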
IL-1B inflam inh: qHTS for Inhibitors of Inflammasome Signaling: IL-1-beta AlphaLISA Primary Screen. THP-1 LPS/ATP IL-1B secretion, AlphaLISA, 16 h; stronger effect = lower value. activity change, % at 57.5 µM. 4.7% of 360,000 active. AID 743279, 2014; in the data active = activity change below about -50%; inconclusive = mostly about -30% to -49%; also: % is scaled to controls: 0 for no effect and ±100 for the full control effect
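THP-1 cells pretreated 1 hr with compounds (up to 57.5 uM final), then stimulated with LPS (250 ng/mL final) plus ATP (1.25 mM final); secreted IL-1B measured by AlphaLISA after 16 hr, decreased signal indicating inhibition.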
MCF10A rerep: A quantitative high throughput screen for small molecules that induce DNA re-replication in MCF 10a normal breast cells; Potency, µM (doses to about 46.1 µM), for inactives: at the highest dose activity, positive = re-replication, hits mostly activators; 2.9% of 350,000 active; AID 624296, 2012; MCF 10A DNA re-replication, Hoechst nuclear intensity, 48 h; also: potency is read from the fitted curve at half-maximal effect; % of control where 0% means no effect; nearly all actives have a fitted effect of over 50% in size
DT40 TDP1 no CPT: qHTS for Inhibitors of human tyrosyl-DNA phosphodiesterase 1 (TDP1): qHTS in cells in absence of CPT; DT40 Tdp1-/- hTDP1 cells, no CPT, ATP luminescence, 48 h; Potency, µM (titrated, usually from 46.2 µM), inactives show at the top dose activity change, negative = growth inhibition, usual class: inhibitors; 15% of 420,000 active; also: potency is read from the fitted curve at half-maximal effect; % is scaled to controls: 0 for no effect and ±100 for the full control effect; nearly all actives have a fitted effect of over 55% in size
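Camptothecin absent (DMSO only). Human TDP1-complemented DT40 knockout cells, 400 cells/well, 37 °C for minimum 48 hr; ATP measured via CellTiter-Glo, 30 min dark incubation, luminescence.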
The depositor's hits bear a star; ? = inconclusive; · = no result shown; [ ] = dose if it differs, or a comment. In the library only some 19% were active in any assay of this set; here they are far more common. Unless noted, calls follow the shape of the dose curve; as a rule, active = well fitted curve in the direction sought with a large enough effect; inconclusive = small, poorly fitted or top-dose-only effect, or another doubt; inactive = no such curve, though single readings can be large; an effect the other way counts as inactive or inconclusive.

SMILES	Chronic BCR inh	SW480 rerep	TDP1 cell CPT	IL-1B inflam inh	MCF10A rerep	DT40 TDP1 no CPT
O=C1/C(=C/c2cccc(Cl)c2)SC(=S)N1CCC(=O)N1CCCCC1CCO (centres undefined)	?	?	?	?	10%	?
Cc1cccc(N2CCN(C(=O)c3ccc(CNc4c(N5CCC(C)CC5)c(=O)c4=O)cc3)CC2C)c1 (centres undefined)	12%	?	21µM*	5	9%	?
COc1cc(CN2CCNC(=O)C2CC(=O)N2CCCN(C(C)=O)CC2)cc(OC)c1 (centres undefined)	-2%	2%	5%	2	-1%	7%
O=C(NCCCN1CCN(c2ccccc2F)CC1)c1ccc2nc(Cc3ccccc3)oc2c1	·	·	?	·	·	26µM*
CSCCC(NC(=O)c1ccccc1Cl)C(=O)N(C)Cc1cccs1 (centres undefined)	9%	-3%	10%	3	-2%	?
Cc1ccc(Nc2nc(-c3c(C)nc4ncccn34)cs2)cc1	?	0.058µM*	0.018µM*	-98*	?	0.0065µM*
CC1CCc2[nH]c3ccc(C(=O)NCC4CCCO4)cc3c2C1 (centres undefined)	?	?	?	-51*	15%	?
COc1cccc(CNC(=O)C2CCC(=O)N(C3CC3)C2)c1OC (centres undefined)	8%	-13%	-1%	26	-4%	10%
Cc1ccc(C)c(S(=O)(=O)Nc2cc3c4c(c2)CCC(=O)N4CCC3)c1	12%	-44%	?	42	4%	?
Cc1ccc(CNC(=O)CN(C)C2=NS(=O)(=O)c3ccccc32)cc1	4%	-16%	13µM*	41	22%	9.2µM*
Cc1ccnc(NC(=O)c2c(-c3ccccc3Cl)noc2C)c1	-2%	-4%	?	21	4%	-28%
O=C(CSc1ccc(Cl)cc1)Nc1ccc(N2CCN(C(=O)c3ccc(Cl)cc3)CC2)cc1	7%	28%	18µM*	6	?	15µM*
N#Cc1c(N)c(C#N)c(-c2ccc3c(c2)OCO3)c2c1CCCC2	5%	-2%	3%	21	18%	-24%
COc1ccccc1NC(=O)COC(=O)C1CC2CCCC(C1)C2=O (centres undefined)	-8%	2%	17%	8	-38%	-5%
O=C(c1cc(-c2ccc3c(c2)OCO3)on1)N1CCN(c2ccc(F)cc2)CC1	-1%	-1%	5%	12	-2%	-11%
Cc1cccc(CCNC(=O)c2ccc(CSCc3cccc(Cl)c3)o2)c1	1%	·	?	·	·	?
CCCCOC(=O)c1ccc(N/C(=N\S(=O)(=O)c2ccccc2)c2ccccc2)cc1	-1%	-1%	5%	-54*	?	?
COc1cccc(NC(=O)c2ccc(N3C(=O)C4CCC(C)CC4C3=O)cc2)c1 (centres undefined)	·	2%	-30%	7	49%	?
CC1CN(CC(=O)Nc2ccccc2Sc2ccccc2)CC(C)O1 (centres undefined)	6%	·	23µM*	0	5%	23µM*
COc1ccc(C(=O)N2N=C(c3cccs3)CC2c2ccccc2O)cc1 (centres undefined)	?	16µM*	-4%	25	24%	13µM*
CC(=O)c1ccc(NC(=O)c2ccc3nc(-c4ccco4)c(-c4ccco4)nc3c2)cc1	?	?	?	-6	?	?
COc1ccc(Cl)cc1-c1cc(C(=O)Nc2ccc(C)c(NS(C)(=O)=O)c2)[nH]n1	·	·	18µM*	?	·	21µM*
Cc1cccc(N2C(=O)CC(Sc3nc(-c4ccccc4)c4cc(Cl)ccc4n3)C2=O)c1 (centres undefined)	4%	-5%	?	-13	11%	?
COc1cc(-c2nnc(-c3ccncc3)o2)ccc1OCc1ccccc1	1%	-18%	?	0	?	9.2µM*
Cc1occc1-c1nnc(SCC(=O)NC2CCCCC2C)o1 (centres undefined)	3%	2%	-14%	0	0%	-24%
SMILES	Chronic BCR inh	SW480 rerep	TDP1 cell CPT	IL-1B inflam inh	MCF10A rerep	DT40 TDP1 no CPT
COc1cccc(CNC(=O)CN2C(=O)CSc3ccc(S(=O)(=O)N4CCCC4)cc32)c1	-2%	-3%	0%	-6	2%	?
CCOC(=O)c1sc(NC(=O)CSc2ccccn2)c(C#N)c1C	·	15%	-20%	22	21µM*	-11%
CN(C)c1ccc(-c2ccc(CCO)cc2)cc1	·	·	-16%	·	·	-19%
CCN1CCN(C(=O)C(Cc2ccccc2)NC(=O)c2ccc(Cl)c(S(=O)(=O)N(C)C)c2)CC1 (centres undefined)	-2%	4%	?	0	4%	?
CCCC[P+](CCCC)(CCCC)Cc1ccc(NC(=O)[C@@H](Cc2ccc3ccccc3c2)NC(=NC2CCCCC2)NC2CCCCC2)cc1	·	·	13µM*	·	·	17µM*
Cc1ccc(C)c(N2CCN(C(=O)c3cc(S(=O)(=O)N4CCCC4)cn3C)CC2)c1	4%	-1%	18µM*	-14	2%	21µM*
O=C(Nc1nnc(-c2ccco2)o1)c1ccc(S(=O)(=O)N2CCCCC2)cc1	·	·	21µM*	7	·	13µM*
CCCCc1ccc(NC(=O)c2cnccn2)cc1	?	-4%	0%	-2	0%	-14%
CCc1nc2c(OCc3ccc(C(F)(F)F)cc3)cccn2c1N(C)C(=O)c1ccco1	·	·	?	-19	·	?
COc1ccc(NC(=O)c2ccco2)cc1NC(=O)COc1ccccc1Cl	·	·	6.5µM*	·	·	?
CCOC(=O)c1ccccc1NC(=O)Cn1cnc2c(cnn2C(C)(C)C)c1=O	-3%	-2%	?	1	?	26µM*
Cc1ccc(CNC(=O)CS(=O)Cc2nc(-c3cccs3)oc2C)cc1 (centres undefined)	1%	1%	23µM*	-10	-11%	?
Cc1cc(C)c(S(=O)(=O)Nc2ccc(Cl)cn2)c(C)c1	-3%	-2%	27%	2	3%	-4%
O=C(NC12CC3CC(CC(C3)C1)C2)c1cccnc1Cl	0%	-5%	2%	0	?	7%
